Drawing on PMC11062922 (Nature Chemical Biology, 2023), this text covers potency estimated from few doses for five molecules.

Where two headings read alike, the source gives them in different places.

Parameters in all cases: species or system human, MV4-11 + K-562 + COLO205 + SK-N-BE2 + OVCAR-8
The subject of one experiment is ADCK5. Particulars: read-out: apparent Kd; compound concentrations:100 nM and 1000 nM (sheet 'Samples'); n = 1.
Another experiment concerns ADRBK1. Particulars: read-out: apparent Kd, n = 1.
For the next experiment, the system named is AKT2. Particulars: read-out: apparent Kd; compound concentrations:100 nM and 1000 nM (sheet 'Samples'); n = 1.
A further experiment relates to CDK4. Particulars: read-out: apparent Kd; compound concentrations:100 nM and 1000 nM (sheet 'Samples'); n = 1.
A further experiment concerns CDK6. The settings on record: read-out: apparent Kd, n = 1.
For the next experiment, the system named is DDR1. The settings on record: read-out: apparent Kd; compound concentrations:100 nM and 1000 nM (sheet 'Samples'); n = 1.
The subject of a further experiment is MAP2K2. Particulars: read-out: apparent Kd; compound concentrations:100 nM and 1000 nM (sheet 'Samples'); n = 1.
A further experiment concerns NNT. The settings on record: read-out: apparent Kd; compound concentrations:100 nM and 1000 nM (sheet 'Samples'); n = 1.
The test system of a further experiment is NQO1. Particulars: read-out: apparent Kd; compound concentrations:100 nM and 1000 nM (sheet 'Samples'); n = 1.
For a further experiment, the system named is RIOK2. The settings on record: read-out: apparent Kd; compound concentrations:100 nM and 1000 nM (sheet 'Samples'); n = 1.
The subject of a further experiment is STK26. Particulars: read-out: apparent Kd; compound concentrations:100 nM and 1000 nM (sheet 'Samples'); n = 1.
The test system of another experiment is TP53RK. The settings on record: read-out: apparent Kd; compound concentrations:100 nM and 1000 nM (sheet 'Samples'); n = 1.
The subject of a further experiment is CLK3. Particulars: read-out: apparent Kd; compound concentrations: 100 nM and 1000 nM (sheet 'Samples'), CATDS: 0.34896481785662797; n = 1.
The test system of a further experiment is COX5A. The settings on record: read-out: apparent Kd; compound concentrations:100 nM and 1000 nM (sheet 'Samples'); n = 1.
For the next experiment, the system named is EPHA7. The settings on record: read-out: apparent Kd; compound concentrations:100 nM and 1000 nM (sheet 'Samples'); n = 1.
Another experiment deals with PIK3CB. Particulars: read-out: apparent Kd; compound concentrations:100 nM and 1000 nM (sheet 'Samples'); n = 1.
The next experiment deals with ADK. The settings on record: read-out: apparent Kd; compound concentrations:100 nM and 1000 nM (sheet 'Samples'); n = 1.
The test system of a further experiment is CAMK2B. Particulars: read-out: apparent Kd; compound concentrations:100 nM and 1000 nM (sheet 'Samples'); n = 1.
For a further experiment, the system named is CAMK2D. Particulars: read-out: apparent Kd; compound concentrations:100 nM and 1000 nM (sheet 'Samples'); n = 1.
The next experiment deals with CSNK1G1. The settings on record: read-out: apparent Kd; compound concentrations:100 nM and 1000 nM (sheet 'Samples'); n = 1.
For a further experiment, the system named is EIF2AK1. Particulars: read-out: apparent Kd; compound concentrations:100 nM and 1000 nM (sheet 'Samples'); n = 1.
The subject of a further experiment is ERN2. The settings on record: read-out: apparent Kd; compound concentrations:100 nM and 1000 nM (sheet 'Samples'); n = 1.
The test system of another experiment is FN3KRP. The settings on record: read-out: apparent Kd; compound concentrations:100 nM and 1000 nM (sheet 'Samples'); n = 1.
For another experiment, the system named is FN3K. The settings on record: read-out: apparent Kd; compound concentrations:100 nM and 1000 nM (sheet 'Samples'); n = 1.
The test system of another experiment is ICK. Particulars: read-out: apparent Kd; compound concentrations:100 nM and 1000 nM (sheet 'Samples'); n = 1.
The next experiment has as its system LATS1. Particulars: read-out: apparent Kd; compound concentrations:100 nM and 1000 nM (sheet 'Samples'); n = 1.
For the next experiment, the system named is MAP2K1. Particulars: read-out: apparent Kd; compound concentrations: 100 nM and 1000 nM (sheet 'Samples'), CATDS: 0.123510753631687; n = 1.
For another experiment, the system named is MAPK3. Particulars: read-out: apparent Kd; compound concentrations:100 nM and 1000 nM (sheet 'Samples'); n = 1.
A further experiment has as its system NEK2. The settings on record: read-out: apparent Kd; compound concentrations:100 nM and 1000 nM (sheet 'Samples'); n = 1.
A further experiment concerns NQO2. The settings on record: read-out: apparent Kd; compound concentrations:100 nM and 1000 nM (sheet 'Samples'); n = 1.
The subject of another experiment is NUAK1. Particulars: read-out: apparent Kd; compound concentrations:100 nM and 1000 nM (sheet 'Samples'); n = 1.
Another experiment concerns PAK6. Particulars: read-out: apparent Kd; compound concentrations:100 nM and 1000 nM (sheet 'Samples'); n = 1.
In another experiment the test system is PBK. The settings on record: read-out: apparent Kd; compound concentrations:100 nM and 1000 nM (sheet 'Samples'); n = 1.
Another experiment concerns PDXK. The settings on record: read-out: apparent Kd; compound concentrations:100 nM and 1000 nM (sheet 'Samples'); n = 1.
A further experiment deals with PFKP. The settings on record: read-out: apparent Kd; compound concentrations:100 nM and 1000 nM (sheet 'Samples'); n = 1.
A further experiment concerns PRKX;PRKY. Particulars: read-out: apparent Kd; compound concentrations:100 nM and 1000 nM (sheet 'Samples'); n = 1.
A further experiment concerns TESK1. Particulars: read-out: apparent Kd; compound concentrations:100 nM and 1000 nM (sheet 'Samples'); n = 1.
The mark [1] stands for this setting: compound concentrations:100 nM and 1000 nM (sheet 'Samples').

Turning to `COC(=O)Nc1nc2ccc(Oc3ccc(NC(=O)Nc4cc(C(F)(F)F)ccc4F)cc3)cc2n1C.Cl` [GW692089A], the potency estimated from few doses is 1770 nM in the experiment with ADCK5; 1500 nM with ADRBK1 (setting [1]); 2410 nM with AKT2; 2200 nM with CDK4; 2300 nM in the experiment with CDK6 (setting [1]); 1030 nM in the experiment with DDR1. The potency estimated from few doses with MAP2K2 is 2020 nM; with NNT it was 1910 nM; in the experiment with NQO1, 1810 nM; in the experiment with RIOK2 it was 2170 nM; in the experiment on STK26 it was 1760 nM; in the experiment on TP53RK it was 1400 nM.

With `COc1ccc(CNC(=O)NC2CCN(c3ccnc(Nc4ccc(OC)cc4)n3)C2)cc1` (stereo not shown) [GSK1379727A], the potency estimated from few doses in the experiment on ADRBK1 (compound concentrations: 100 nM and 1000 nM (sheet 'Samples'), CATDS: 0.35126637263884503) was 1270 nM; with CDK6 (compound concentrations: 100 nM and 1000 nM (sheet 'Samples'), CATDS: 0.30417888081932698), 1700 nM; with CLK3, 1280 nM.

Consider `O=c1cc(N2CCOCC2)nc2n(Cc3ccccc3F)ccn12` [GSK2297428A], for which the potency estimated from few doses with ADRBK1 (setting [1]) was 1690 nM; in the experiment on COX5A, 1300 nM; with EPHA7, 1660 nM; in the experiment on PIK3CB, 385 nM.

With `C[C@@H](c1ccccc1)[C@@H](C(=O)Nc1ccc(I)cc1F)N1C(=O)N[C@H](c2ccc(OC[C@H](O)CO)cc2)C1=O` [RO5068760-000], the potency estimated from few doses in the experiment on ADK was 1000 nM; with CAMK2B it was 544 nM; in the experiment on CAMK2D it was 450 nM; with CSNK1G1 it was 2040 nM; in the experiment on EIF2AK1, 1390 nM; in the experiment on ERN2, 1170 nM. For the same molecule, the potency estimated from few doses in the experiment with FN3KRP was 959 nM; with FN3K it was 1200 nM; in the experiment on ICK, 1310 nM; in the experiment with LATS1, 1760 nM; in the experiment with MAP2K1, 183 nM; with MAP2K2, 165 nM. Moreover, the potency estimated from few doses was 1330 nM in the experiment on MAPK3; 1570 nM with NEK2; 787 nM in the experiment on NQO2; 1920 nM with NUAK1; 1730 nM with PAK6; 2030 nM in the experiment on PBK. Besides, the potency estimated from few doses in the experiment on PDXK was 612 nM; with PFKP, 2220 nM; with PRKX;PRKY, 1130 nM; in the experiment with TESK1, 543 nM; in the experiment on TP53RK, 1620 nM.

On to `Nc1cccc(-c2ccc3c(N)n[nH]c3c2)n1` [GSK2192730A], for which, in the experiment on ADRBK1 (compound concentrations: 100 nM and 1000 nM (sheet 'Samples'), CATDS: 1), the potency estimated from few doses was 1750 nM.
